According to the supplement of paper PMC11732987, “Enantioselective OTUD7B fragment discovery through chemoproteomics screening and high-throughput optimisation” (Communications Chemistry, 2025):

How the values were obtained:
Assay in all cases: log2 ratio of Biotin-Ahx-Ub-VS probe labelling (fragment/DMSO); higher = less target engagement (more negative = stronger competition), active = hit call of the paper (q ≤ 0.05, log2 ratio ≤ -1)
Conditions in all cases: compound concentration: 200 uM; treatment time: 3 h
[1] = target: T1, USP19 (UniProt O94966)
T1 sequence (whole entry): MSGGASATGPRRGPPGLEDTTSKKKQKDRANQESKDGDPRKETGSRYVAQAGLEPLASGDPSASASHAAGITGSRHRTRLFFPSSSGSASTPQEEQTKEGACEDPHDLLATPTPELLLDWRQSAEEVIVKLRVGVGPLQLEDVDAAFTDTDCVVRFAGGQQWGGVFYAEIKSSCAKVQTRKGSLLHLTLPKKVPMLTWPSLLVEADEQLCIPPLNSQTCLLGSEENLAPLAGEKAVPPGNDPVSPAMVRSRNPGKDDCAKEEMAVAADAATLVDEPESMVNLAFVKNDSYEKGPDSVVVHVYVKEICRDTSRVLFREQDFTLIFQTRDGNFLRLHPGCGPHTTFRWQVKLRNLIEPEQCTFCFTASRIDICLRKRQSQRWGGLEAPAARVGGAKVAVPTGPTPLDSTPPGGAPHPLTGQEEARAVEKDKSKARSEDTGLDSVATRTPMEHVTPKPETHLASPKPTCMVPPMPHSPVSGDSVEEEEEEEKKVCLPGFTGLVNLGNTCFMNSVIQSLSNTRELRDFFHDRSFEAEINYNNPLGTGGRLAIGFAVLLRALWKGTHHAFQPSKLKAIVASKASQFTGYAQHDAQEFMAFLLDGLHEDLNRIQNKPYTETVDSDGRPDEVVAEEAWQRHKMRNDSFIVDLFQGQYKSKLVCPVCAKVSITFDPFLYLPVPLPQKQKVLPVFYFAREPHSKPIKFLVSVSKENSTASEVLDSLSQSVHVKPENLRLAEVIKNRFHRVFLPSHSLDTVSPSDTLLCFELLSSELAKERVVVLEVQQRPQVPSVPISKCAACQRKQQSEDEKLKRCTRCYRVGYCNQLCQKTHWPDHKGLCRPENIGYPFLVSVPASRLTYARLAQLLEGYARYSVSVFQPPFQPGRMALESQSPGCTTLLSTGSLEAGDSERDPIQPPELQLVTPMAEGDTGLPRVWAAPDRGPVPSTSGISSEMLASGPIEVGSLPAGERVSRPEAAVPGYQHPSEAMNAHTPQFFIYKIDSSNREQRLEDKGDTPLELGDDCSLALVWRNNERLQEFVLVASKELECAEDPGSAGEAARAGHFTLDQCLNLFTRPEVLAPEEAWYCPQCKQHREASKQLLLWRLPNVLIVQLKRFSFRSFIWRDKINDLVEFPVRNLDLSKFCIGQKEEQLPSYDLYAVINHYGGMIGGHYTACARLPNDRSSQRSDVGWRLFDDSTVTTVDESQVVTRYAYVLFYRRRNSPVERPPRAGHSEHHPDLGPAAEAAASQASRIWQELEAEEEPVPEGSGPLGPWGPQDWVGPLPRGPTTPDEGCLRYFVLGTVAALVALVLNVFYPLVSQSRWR
In short: (§1)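 HEK293T lysate (495 µg per sample, in Tris/CHAPS/IGEPAL buffer with protease inhibitors) was treated in triplicate with fragment at 200 µM or with DMSO for 3 h. It was then treated with Biotin-Ahx-Ub-VS (0.5 µM final) for 1 h. Labelled DUBs were NeutrAvidin-enriched, digested with LysC and trypsin, and run by diaPASEF LC-MS/MS. Spectronaut label-free quantities were global-median-normalised. Values are average log2 ratios fragment/DMSO by unpaired t-test, using proteins with ≥2 unique peptides.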

[2] = target: USP24 (UniProt Q9UPU5)
In short: as §1

[3] = target: T2, USP25 (UniProt Q9UHP3)
T2 sequence (whole entry): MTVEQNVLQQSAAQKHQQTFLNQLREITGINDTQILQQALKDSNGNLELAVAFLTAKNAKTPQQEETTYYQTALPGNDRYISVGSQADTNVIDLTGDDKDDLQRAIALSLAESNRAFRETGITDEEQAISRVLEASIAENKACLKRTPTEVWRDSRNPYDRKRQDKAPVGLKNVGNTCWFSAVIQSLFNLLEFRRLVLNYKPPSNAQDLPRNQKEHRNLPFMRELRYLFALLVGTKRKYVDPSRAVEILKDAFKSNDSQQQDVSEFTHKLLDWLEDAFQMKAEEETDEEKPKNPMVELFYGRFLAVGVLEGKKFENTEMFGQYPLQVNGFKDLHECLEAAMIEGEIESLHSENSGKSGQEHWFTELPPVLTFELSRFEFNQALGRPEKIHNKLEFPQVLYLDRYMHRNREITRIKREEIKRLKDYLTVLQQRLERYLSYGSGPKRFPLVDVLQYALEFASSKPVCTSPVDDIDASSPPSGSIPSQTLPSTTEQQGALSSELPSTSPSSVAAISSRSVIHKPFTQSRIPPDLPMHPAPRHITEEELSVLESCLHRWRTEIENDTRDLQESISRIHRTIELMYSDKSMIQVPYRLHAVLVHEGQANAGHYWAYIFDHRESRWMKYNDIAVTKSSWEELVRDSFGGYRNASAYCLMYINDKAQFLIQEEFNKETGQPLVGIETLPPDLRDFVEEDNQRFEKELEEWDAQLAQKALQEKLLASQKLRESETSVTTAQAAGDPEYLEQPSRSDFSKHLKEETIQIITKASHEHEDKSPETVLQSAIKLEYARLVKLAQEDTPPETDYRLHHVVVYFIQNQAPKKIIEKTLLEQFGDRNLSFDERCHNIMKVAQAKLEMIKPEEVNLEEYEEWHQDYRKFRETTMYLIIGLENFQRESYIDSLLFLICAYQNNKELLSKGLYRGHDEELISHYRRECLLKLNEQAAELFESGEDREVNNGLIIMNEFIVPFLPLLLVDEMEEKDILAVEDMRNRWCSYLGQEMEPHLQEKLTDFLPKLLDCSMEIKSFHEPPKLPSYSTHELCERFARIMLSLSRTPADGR
In short: as §1

[4] = target: T3, USP28 (UniProt Q96RU2)
T3 sequence (whole entry): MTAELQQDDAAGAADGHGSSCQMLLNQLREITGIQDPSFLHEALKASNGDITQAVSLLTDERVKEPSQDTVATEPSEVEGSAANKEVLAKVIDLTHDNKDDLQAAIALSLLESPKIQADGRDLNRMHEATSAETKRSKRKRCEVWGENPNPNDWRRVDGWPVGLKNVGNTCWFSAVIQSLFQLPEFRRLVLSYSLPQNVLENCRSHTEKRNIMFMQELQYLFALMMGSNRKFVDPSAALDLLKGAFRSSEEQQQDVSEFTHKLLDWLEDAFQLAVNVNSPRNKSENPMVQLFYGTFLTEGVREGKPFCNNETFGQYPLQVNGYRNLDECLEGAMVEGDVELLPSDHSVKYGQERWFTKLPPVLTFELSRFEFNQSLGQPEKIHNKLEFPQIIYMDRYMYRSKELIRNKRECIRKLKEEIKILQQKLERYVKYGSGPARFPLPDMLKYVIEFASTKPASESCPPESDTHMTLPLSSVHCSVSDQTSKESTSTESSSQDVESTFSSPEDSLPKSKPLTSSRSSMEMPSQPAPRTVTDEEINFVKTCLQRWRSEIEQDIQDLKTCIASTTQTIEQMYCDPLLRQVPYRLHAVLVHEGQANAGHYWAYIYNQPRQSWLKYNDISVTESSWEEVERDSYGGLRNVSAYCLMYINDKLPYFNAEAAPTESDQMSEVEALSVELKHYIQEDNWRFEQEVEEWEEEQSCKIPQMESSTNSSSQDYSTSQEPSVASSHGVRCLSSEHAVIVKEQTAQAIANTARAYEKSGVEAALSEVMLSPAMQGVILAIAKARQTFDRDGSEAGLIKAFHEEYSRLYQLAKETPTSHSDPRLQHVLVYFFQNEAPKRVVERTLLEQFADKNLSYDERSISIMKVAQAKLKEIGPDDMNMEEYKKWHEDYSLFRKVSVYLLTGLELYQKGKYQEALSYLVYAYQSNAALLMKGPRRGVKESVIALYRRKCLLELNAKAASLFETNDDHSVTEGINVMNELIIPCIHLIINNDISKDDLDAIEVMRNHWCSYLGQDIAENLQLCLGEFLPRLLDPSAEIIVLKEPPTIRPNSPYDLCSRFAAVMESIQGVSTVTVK
In short: as §1

Measured: log2 ratio of Biotin-Ahx-Ub-VS probe labelling

Sequence of USP24 (Q9UPU5 whole entry): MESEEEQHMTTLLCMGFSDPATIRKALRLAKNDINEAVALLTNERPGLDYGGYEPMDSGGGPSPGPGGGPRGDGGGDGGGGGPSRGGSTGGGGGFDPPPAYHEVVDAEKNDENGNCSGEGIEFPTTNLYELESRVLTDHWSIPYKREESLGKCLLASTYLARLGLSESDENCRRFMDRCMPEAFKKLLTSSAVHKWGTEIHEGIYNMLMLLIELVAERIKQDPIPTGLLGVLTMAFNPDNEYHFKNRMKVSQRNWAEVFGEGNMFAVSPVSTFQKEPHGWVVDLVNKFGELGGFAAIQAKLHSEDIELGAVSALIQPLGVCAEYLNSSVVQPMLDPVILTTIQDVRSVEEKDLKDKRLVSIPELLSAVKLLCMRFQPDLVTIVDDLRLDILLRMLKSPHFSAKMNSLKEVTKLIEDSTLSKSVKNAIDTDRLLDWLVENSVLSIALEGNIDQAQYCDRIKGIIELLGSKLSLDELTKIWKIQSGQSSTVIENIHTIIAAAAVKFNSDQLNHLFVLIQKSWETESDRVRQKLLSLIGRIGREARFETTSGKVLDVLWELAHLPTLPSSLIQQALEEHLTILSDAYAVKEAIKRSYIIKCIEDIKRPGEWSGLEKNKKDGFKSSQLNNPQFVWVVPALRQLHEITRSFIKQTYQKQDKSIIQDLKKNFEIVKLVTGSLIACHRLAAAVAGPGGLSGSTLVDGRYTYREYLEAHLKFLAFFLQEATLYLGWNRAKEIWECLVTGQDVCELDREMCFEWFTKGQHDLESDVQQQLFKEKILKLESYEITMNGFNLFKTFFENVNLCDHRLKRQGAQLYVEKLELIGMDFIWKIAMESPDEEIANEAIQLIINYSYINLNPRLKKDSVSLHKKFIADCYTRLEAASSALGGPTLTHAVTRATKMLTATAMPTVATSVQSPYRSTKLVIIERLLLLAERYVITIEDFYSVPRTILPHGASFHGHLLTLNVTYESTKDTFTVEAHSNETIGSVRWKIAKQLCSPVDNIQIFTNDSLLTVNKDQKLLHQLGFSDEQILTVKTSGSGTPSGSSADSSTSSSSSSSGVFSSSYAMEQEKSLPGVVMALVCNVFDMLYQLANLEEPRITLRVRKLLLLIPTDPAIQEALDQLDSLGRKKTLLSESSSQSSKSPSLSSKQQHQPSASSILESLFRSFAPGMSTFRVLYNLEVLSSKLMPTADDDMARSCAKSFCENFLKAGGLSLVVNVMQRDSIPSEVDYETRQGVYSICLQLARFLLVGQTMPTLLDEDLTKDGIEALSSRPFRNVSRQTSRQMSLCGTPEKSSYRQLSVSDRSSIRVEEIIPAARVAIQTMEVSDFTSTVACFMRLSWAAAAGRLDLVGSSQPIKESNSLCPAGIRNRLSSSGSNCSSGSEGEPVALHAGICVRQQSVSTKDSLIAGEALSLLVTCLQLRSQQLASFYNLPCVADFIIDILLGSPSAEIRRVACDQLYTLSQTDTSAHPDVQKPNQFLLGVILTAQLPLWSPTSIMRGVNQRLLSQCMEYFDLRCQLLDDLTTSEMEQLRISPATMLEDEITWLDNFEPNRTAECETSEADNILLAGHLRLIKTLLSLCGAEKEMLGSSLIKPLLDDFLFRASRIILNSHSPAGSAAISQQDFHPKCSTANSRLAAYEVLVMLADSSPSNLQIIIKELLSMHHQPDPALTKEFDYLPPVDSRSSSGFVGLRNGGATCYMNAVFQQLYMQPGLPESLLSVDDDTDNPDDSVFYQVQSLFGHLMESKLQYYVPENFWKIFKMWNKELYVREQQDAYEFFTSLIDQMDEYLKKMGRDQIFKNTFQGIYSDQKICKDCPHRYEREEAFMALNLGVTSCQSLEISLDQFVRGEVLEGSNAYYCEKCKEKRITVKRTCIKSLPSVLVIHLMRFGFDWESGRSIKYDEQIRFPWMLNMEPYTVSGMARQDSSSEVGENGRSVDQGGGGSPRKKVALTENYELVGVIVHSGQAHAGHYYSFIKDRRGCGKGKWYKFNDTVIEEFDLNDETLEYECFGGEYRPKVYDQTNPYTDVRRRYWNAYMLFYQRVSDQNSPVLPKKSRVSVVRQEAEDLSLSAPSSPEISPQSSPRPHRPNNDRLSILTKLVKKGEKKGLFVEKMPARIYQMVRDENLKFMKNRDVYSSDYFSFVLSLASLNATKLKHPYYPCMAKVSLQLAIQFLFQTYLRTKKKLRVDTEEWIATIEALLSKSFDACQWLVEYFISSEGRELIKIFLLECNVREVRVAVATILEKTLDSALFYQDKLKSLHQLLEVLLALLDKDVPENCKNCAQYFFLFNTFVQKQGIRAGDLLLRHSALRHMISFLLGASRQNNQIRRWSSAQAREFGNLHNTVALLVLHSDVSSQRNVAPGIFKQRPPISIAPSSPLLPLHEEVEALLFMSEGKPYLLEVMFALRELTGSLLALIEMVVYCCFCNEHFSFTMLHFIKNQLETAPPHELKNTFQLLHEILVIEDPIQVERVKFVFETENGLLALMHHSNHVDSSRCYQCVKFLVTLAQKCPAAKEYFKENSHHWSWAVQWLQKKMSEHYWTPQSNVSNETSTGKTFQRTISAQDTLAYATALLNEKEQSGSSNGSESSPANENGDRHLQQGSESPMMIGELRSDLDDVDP

CC(c1ccccc1)N(C)C(=O)CCl (centres undefined)
inactive: [1] -0.444 | [2] -0.45 | [3] -0.472 | [4] -0.526
